Results taken from PubChem BioAssay (NCATS).
Results filed as inconclusive are left out. Active and inactive are the calls of the source. Calls come from the whole dose curve; as a rule, active = well fitted inhibition curve with a large enough effect; inconclusive = small, poorly fitted or top-dose-only effect; inactive = flat fitted curve, though single readings scatter.

Legend:
[1] = tested on: P94_40; assay: qHTS profiling for inhibitors of Plasmodium falciparum proliferation (AID 504749);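 note: 0% = DMSO vehicle and full inhibition = artemisinin control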; details: P. falciparum in erythrocytes, SYBR Green DNA, 72 h; series mostly up to 28.7 µM
How it was run: (§1)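 Infected RBCs, 0.3% parasitemia/2.5% Hct final; cpd 72 h, 37 C, 5% CO2; lysis buffer with saponin/triton/SYBR Green I, o/n RT dark; FI 485/535; norm. to artemisinin (0.29 uM) and DMSO.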

[2] = tested on: PAD; assay: as above; details: P. falciparum in erythrocytes, SYBR Green DNA, 72 h; series mostly up to 28.7 µM
How it was run: as §1

[3] = tested on: PC15; assay: as above; details: P. falciparum in erythrocytes, SYBR Green DNA, 72 h; series mostly up to 28.7 µM
How it was run: as §1

[4] = tested on: PC26; assay: as above; details: P. falciparum in erythrocytes, SYBR Green DNA, 72 h; series mostly up to 28.7 µM
How it was run: as §1

[5] = tested on: PC49; assay: as above; details: P. falciparum in erythrocytes, SYBR Green DNA, 72 h; series mostly up to 28.7 µM
How it was run: as §1

[6] = tested on: SC27B; assay: as above; details: P. falciparum in erythrocytes, SYBR Green DNA, 72 h; series mostly up to 28.7 µM
How it was run: as §1

[7] = tested on: TAB109; assay: as above; details: P. falciparum in erythrocytes, SYBR Green DNA, 72 h; series mostly up to 28.7 µM
How it was run: as §1

[8] = tested on: TAB113; assay: as above; details: P. falciparum in erythrocytes, SYBR Green DNA, 72 h; series mostly up to 28.7 µM
How it was run: as §1

[9] = tested on: TAB165; assay: as above; details: P. falciparum in erythrocytes, SYBR Green DNA, 72 h; series mostly up to 28.7 µM
How it was run: as §1

[10] = tested on: W2; assay: as above; details: P. falciparum in erythrocytes, SYBR Green DNA, 72 h; series mostly up to 28.7 µM
How it was run: as §1

[11] = tested on: CRL-7250; assay: Cytotoxic Profiling of Annotated Libraries Using Quantitative High-Throughput Screening (AID 1296008); details: Five cell lines viability, CellTiter-Glo ATP luminescence, 48-72 h; hits give low values; for max response: % is set by controls: 0 for no effect and ±100 for the full control effect
How it was run: (§2)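 Cytotoxicity was measured as CellTiter-Glo ATP luminescence, read after 10 min at room temperature. Compound treatment of the cells lasted 48 or 72 hr at 37 degrees Celsius in a qHTS format.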

[12] = tested on: HEK293; assay: as above; details: Five cell lines viability, CellTiter-Glo ATP luminescence, 48-72 h; hits give low values
How it was run: as §2

[13] = tested on: HaCat; assay: as above; details: Five cell lines viability, CellTiter-Glo ATP luminescence, 48-72 h; hits give low values
How it was run: as §2

[14] = tested on: KB-3-1; assay: as above; details: Five cell lines viability, CellTiter-Glo ATP luminescence, 48-72 h, hits give low values
How it was run: as §2

[15] = tested on: NIH3T3; assay: as above; details: Five cell lines viability, CellTiter-Glo ATP luminescence, 48-72 h; hits give low values
How it was run: as §2

[16] = tested on: HACAT; assay: qHTS assay to identify novel small-molecules to repurpose for Merkel cell carcinoma treatment (AID 1296009); details: MCC and control cell lines, CellTiter-Glo viability, 72 h; at 44.8 µM (top of the series) unless noted; for activity change, negative = cytotoxicity: % is set by controls: 0 for no effect and ±100 for the full control effect
How it was run: (§3)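 72 hr, 37 degree celsius; NPC 8-pt / MIPE 11-pt dose response; compound pinned in DMSO; CellTiter-Glo, 10 min RT, luminescence; normalized to no-cell and DMSO controls.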

[17] = tested on: MCC-13; assay: as above; details: MCC and control cell lines, CellTiter-Glo viability, 72 h; series mostly up to 46 µM
How it was run: as §3

[18] = tested on: MCC-26; assay: as above; details: MCC and control cell lines, CellTiter-Glo viability, 72 h; series mostly up to 46 µM
How it was run: as §3

[19] = tested on: MKL-1; assay: as above; details: MCC and control cell lines, CellTiter-Glo viability, 72 h; series mostly up to 46 µM
How it was run: as §3
Note: nearly all actives have a fitted effect of over 60% in size.

Cc1cccc(Nc2ccccc2C(=O)O)c1C
inactive: Potency [1] | Potency [2] | Potency [3] | Potency [4] | Potency [5] | Potency [6] | Potency [7] | Potency [8] | Potency [9] | Potency [10] | max response [11] 0.921% | max response [12] -1.57% | outcome [13] | max response [14] 3.77% | max response [15] 1.27% | outcome [16] | outcome [17] | outcome [18] | outcome [19]

COc1nccnc1NS(=O)(=O)c1ccc(N)cc1
inactive: Potency [1] | Potency [2] | Potency [3] | Potency [4] | Potency [5] | Potency [6] | Potency [7] | Potency [8] | Potency [9] | Potency [10] | max response [11] 3.15% | max response [12] 4.9% | outcome [13] | max response [14] -12% | outcome [15] | outcome [16] | outcome [17] | outcome [18] | outcome [19]

CN1CCCN=C1COC(=O)C(O)(c1ccccc1)C1CCCCC1 (configuration not stated)
inactive: Potency [1] | Potency [2] | Potency [3] | Potency [4] | Potency [5] | Potency [6] | Potency [7] | Potency [8] | Potency [9] | Potency [10] | max response [11] -8.2% | max response [12] -8.47% | outcome [13] | max response [14] -13.9% | outcome [15] | outcome [16] | outcome [17] | outcome [18] | outcome [19]

FC(F)(F)C(Cl)Br (configuration not stated)
inactive: Potency [1] | Potency [2] | Potency [3] | Potency [4] | Potency [5] | Potency [6] | Potency [7] | Potency [8] | Potency [9] | max response [11] 3.98% | max response [12] 0.482% | outcome [13] | max response [14] -3.43% | outcome [15] | outcome [16] | outcome [17] | outcome [18] | outcome [19]

NCC1CCC(C(=O)Oc2ccc(CCC(=O)O)cc2)CC1 (configuration not stated)
inactive: Potency [1] | Potency [2] | Potency [3] | Potency [4] | Potency [5] | Potency [6] | Potency [7] | Potency [8] | Potency [9] | Potency [10] | max response [11] -11.6% | max response [12] -1.47% | outcome [13] | max response [14] -7.85% | max response [15] -0.473% | outcome [16] | outcome [17] | outcome [18] | outcome [19]

N[C@@H](Cc1ccc(O)cc1)C(=O)O
inactive: Potency [1] | Potency [2] | Potency [3] | Potency [4] | Potency [5] | Potency [6] | Potency [7] | Potency [8] | Potency [9] | Potency [10] | max response [11] 1.09% | max response [12] 3.89% | outcome [13] | max response [14] -4.34% | outcome [15] | outcome [16] inactive [at 9.27 µM] | activity change, negative = cytotoxicity [17] 12.1% [at 9.22 µM] | activity change, negative = cytotoxicity [18] 4.77% [at 9.22 µM] | activity change, negative = cytotoxicity [19] 3.97% [at 9.22 µM]

CC(N)CCCC(C)(C)O (configuration not stated)
inactive: Potency [1] | Potency [2] | Potency [3] | Potency [4] | Potency [5] | Potency [6] | Potency [7] | Potency [8] | Potency [9] | Potency [10] | max response [11] -9.12% | max response [12] -17.6% | outcome [13] | max response [14] 2.21% | outcome [15] | outcome [16] | outcome [17] | outcome [18] | outcome [19]

CC(=O)Nc1ccccc1
inactive: Potency [1] | Potency [2] | Potency [3] | Potency [4] | Potency [5] | Potency [6] | Potency [7] | Potency [8] | Potency [9] | Potency [10] | max response [11] 2.87% | max response [12] -7.78% | outcome [13] | max response [14] 12.7% | outcome [15] | outcome [16] | outcome [17] | outcome [18] | outcome [19]

CCN(CC)C(=O)c1cccc(C)c1
inactive: Potency [1] | Potency [2] | Potency [3] | Potency [4] | Potency [5] | Potency [6] | Potency [7] | Potency [8] | Potency [9] | Potency [10] | outcome [11] | max response [12] 0.224% | outcome [13] | max response [14] 13.2% | outcome [15] | outcome [16] | outcome [17] | outcome [18] | outcome [19]

CC1CCc2cc(F)cc3c(=O)c(C(=O)O)cn1c23 (configuration not stated)
inactive: Potency [1] | Potency [2] | Potency [3] | Potency [4] | Potency [5] | Potency [6] | Potency [7] | Potency [8] | Potency [9] | Potency [10] | outcome [11] | max response [12] -3.78% | outcome [13] | max response [14] -6.7% | max response [15] -1.98% | outcome [16] | outcome [17] | outcome [18] | outcome [19]

O=C(O)CCCCC1CCSS1 (configuration not stated)
inactive: Potency [1] | Potency [2] | Potency [3] | Potency [4] | Potency [5] | Potency [6] | Potency [7] | Potency [8] | Potency [9] | Potency [10] | max response [11] -4.66% | max response [12] 0.811% | outcome [13] | max response [14] 3.98% | max response [15] 1.45% | outcome [16] | outcome [17] | outcome [18] | outcome [19]

CC(=O)SC[C@@H](Cc1ccccc1)C(=O)NCC(=O)OCc1ccccc1
inactive: Potency [1] | Potency [2] | Potency [3] | Potency [4] | Potency [5] | Potency [6] | Potency [7] | Potency [8] | Potency [9] | Potency [10] | outcome [11] | max response [12] -5.72% | outcome [13] | max response [14] 6.03% | max response [15] -11.9% | outcome [16] | outcome [17] | outcome [18] | outcome [19]
